Measured values as given in PubChem BioAssay (NCATS).
Records with an inconclusive call do not appear. Active and inactive are the calls of the source. The call rests on the fitted dose curve; in most records, active means well fitted curve in the direction sought with a large enough effect; inconclusive means small, poorly fitted or top-dose-only effect, or another doubt; inactive means no such curve, though single readings can be large; an effect the other way counts as inactive or inconclusive.

What was measured:
[1] = Confirmatory screen GU Rhodamine qHTS for Zika virus inhibitors qHTS (AID 1347157); settings: purified enzyme assay, Rhodamine110 substrate fluorescence, 15 min; series mostly up to 114 µM; further: potency means the concentration at half of the fitted maximal effect; nearly all actives have a fitted effect of over 70% in size
Method in brief: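 Unlinked NS2B/NS3, 25 nM; Rhod110 peptide, 1.5 microM; compounds, up to 114 microM. Reaction run 15 min at RT in 10 mM Tris-HCl pH 8.0, 0.01% Tween 20; kinetic fluorescence change fitted with a 4-parameter Hill model.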

[2] = test system: Zika virus NS2B-NS3 protease (linked construct); assay: Primary screen NINDS Rhodamine qHTS for Zika virus inhibitors (AID 1347160); settings: purified NS2B-NS3 protease, Rhodamine110 substrate fluorescence; series mostly up to 57.1 µM; further: nearly all actives have a fitted effect of over 55% in size; further: potency means the concentration at half of the fitted maximal effect
Method in brief: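 Purified NS2B-NS3 protease with the NS2B hydrophilic domain joined by a flexible linker (25 nM) in 10 mM Tris-HCl pH 8.0, 0.01% Tween 20, preincubated 15 min at RT with compound; Rhodamine110 peptide substrate 1.5 µM; fluorescence change over 15 min; 4-parameter Hill fit.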

[3] = test system: Zika virus NS2B-NS3 protease (linked construct); assay: 384 well plate NINDS Rhodamine confirmatory qHTS for Zika virus inhibitors (AID 1347164); settings: rhodamine-110 peptide substrate fluorescence; series mostly up to 100 µM;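 further: fluorescence from protease cleavage of Ac-LKRR-rhodamine 110 substrate; nearly all actives have a fitted effect of over 65% in size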; further: potency means the concentration at half of the fitted maximal effect
Method in brief: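 Enzyme (final 5/30/60 nM) + cpd (DMSO), ~15 min; add Ac-LKRR-Rd 10 microM final; 25 min RT, dark; FI ex 485/em 538; normalized to no-enzyme, no-inhibitor ctrls; aprotinin intraplate ctrl.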

[4] = Tertiary RLuc qRT-PCR qHTS assay for Zika virus inhibitors (AID 1347169); settings: infected Vero cells, reporter luminescence, 48-72 h; series mostly up to 45.9 µM; further: nearly all actives have a fitted effect of over 55% in size; further: potency means the concentration at half of the fitted maximal effect
Method in brief: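 Vero, 1,000 cells/well, o/n 37 C; cpd pinned in DMSO; ZIKV-RLuc Cambodian, MOI 1-2, 48-72 h 37 C; live-cell RLuc substrate, lum read at 1-1.5 h.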

[5] = ZIKV-mCherry secondary qHTS for Zika virus inhibitors (AID 1347158); settings: Vero cells, ZIKV-mCherry infection imaging, 48-72 h; series mostly up to 49.2 µM; further: potency means the concentration at half of the fitted maximal effect
Method in brief: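 Vero cells, 5,000/well, plated overnight at 37 °C, then compound added and infected with recombinant ZIKV-mCherry at MOI 1 for 48-72 h. PFA-fixed, Hoechst nuclear stain, high-content imaging; cells with mCherry intensity above 450 RFU scored infected, reported as percent infection.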

[6] = test system: Zika virus NS2B-NS3 protease (linked); assay: 384 well plate NINDS AMC confirmatory qHTS for Zika virus inhibitors (AID 1347163); settings: Recombinant NS2B-NS3 protease, Ac-VKTGKR-AMC fluorescence; series mostly up to 100 µM; further: nearly all actives have a fitted effect of over 50% in size; further: potency means the concentration at half of the fitted maximal effect
Method in brief: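 Linked protease 5/30/60 nM final; cpds up to 1 mM final, ~15 min preinc. Substrate Ac-VKTGKR-AMC 30 microM final. RT, dark, 25 min; FI ex 355/em 460; normalized to no-enzyme/no-inhibitor ctrls.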

[7] = Vero cells viability qHTS for Zika virus inhibitors (AID 1347167); settings: cytotoxicity counter-screen (Zika); series mostly up to 45.9 µM
Method in brief: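 Counter-screen for cytotoxicity of hits from NS2B-NS3 protease qHTS. Overnight-attached cells (2.5 x 10^5 cells/mL, DMEM/4% FBS) were dosed in titration, incubated 24 to 48 hours, then assayed by CellTiter Glo.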

[8] = test system: Zika virus NS2B-NS3 protease (unlinked complex); assay: Primary screen GU Rhodamine qHTS for Zika virus inhibitors: Unlinked NS2B-NS3 protease assay (AID 1347159); settings: Recombinant ZIKV NS2B-NS3 protease, Rhodamine110 substrate fluorescence; series mostly up to 107 µM; further: nearly all actives have a fitted effect of over 60% in size; further: potency means the concentration at half of the fitted maximal effect
Method in brief: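 Noncovalent NS2B hydrophilic domain/NS3 protease complex (25 nM final) in 10 mM Tris-HCl pH 8.0, 0.01% Tween 20, preincubated 15 min with compounds (up to 114 microM), then 1.5 microM Rhodamine110 substrate. Fluorescence change over 15 min fitted to 4-parameter Hill.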

Compound | Potency [1] | Potency [2] | Potency [3] | Potency [4] | Potency [5] | Potency [6] | outcome [7] | Potency [8]
CC(C)C[C@H](C(=O)O)c1cc(-c2ccc(C(F)(F)F)cc2)cc(-c2ccc(C(F)(F)F)cc2)c1 | 3.12 µM (active) | 3.55 µM (active) | inactive | 9.3 µM (active) |  |  |  | 
CCC(C)/C=C(C)/C=C/C1=CC2=CC(=O)C3(C)OC(C)(O)C(C(=O)OC)C3C2=CO1 (configuration not stated) | 19.2 µM (active) | inactive |  | inactive |  |  |  | 
N#Cc1ccc(N2N=C3c4ccc(C(=O)O)cc4CC[C@@H]3[C@@H]2C2CCCC2)cc1Cl | 2.21 µM (active) |  | 4.47 µM (active) | 14.7 µM (active) | 2.51 µM (active) | inactive | inactive | 
Cc1noc(-c2ccc(-c3ccc(CC(=O)O)cc3)cc2)c1NC(=O)O[C@H](C)c1ccccc1Cl | 5.55 µM (active) | 4.47 µM (active) | 7.94 µM (active) | 14.7 µM (active) |  | 20 µM (active) |  | 3.16 µM (active)
CCC(C)C(=O)Oc1cc(C)ccc1C1(COC(=O)C(C)C)CO1 (configuration not stated) |  |  |  |  |  |  |  | inactive
O=S(=O)(Nc1cc(Cl)c(Oc2cnc3ccccc3c2)c(Cl)c1)c1ccc(Cl)cc1Cl | 1.75 µM (active) | 3.98 µM (active) | 2.51 µM (active) | 9.3 µM (active) |  |  |  | 1.78 µM (active)
CC(C)C[C@H](CO)Nc1nc(S[C@@H](C)c2ccccc2)nc2nc(N)sc12 | 55.5 µM (active) |  |  |  |  |  |  | inactive
CCCCCc1ccc(/C=C/C(=O)Nc2cc(Cl)ccc2C(=O)O)cc1 | 1.75 µM (active) | 2 µM (active) | 22.4 µM (active) |  |  |  |  | 
CC(C)(C)Sc1c(CC(C)(C)C(=O)O)n(Cc2ccc(Cl)cc2)c2ccc(OCc3ccc4ccccc4n3)cc12 | 3.93 µM (active) | 4.47 µM (active) | inactive | 11.7 µM (active) |  | 14.1 µM (active) | inactive | 2.82 µM (active)
